# Inconclusive results are not listed. The source made the active and inactive calls. Calls follow the shape of the dose curve; as a rule, active = well fitted inhibition curve with a large enough effect; inconclusive = small, poorly fitted or top-dose-only effect; inactive = no such curve, though single readings can be large or run the other way.
# Target: Retinaldehyde dehydrogenase 3 (Homo sapiens) (UniProt P47895)
# Test: qHTS for Inhibitors of the Aldehyde Dehydrogenase Family (ALDH1A3) Primary screen (AID 2061315);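 also: plate controls were DMSO vehicle for no effect and reference inhibitor for full effect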
# Details: ALDH inhibition qHTS; series mostly up to 56 µM; activity change, negative = inhibition: at the top concentration
row,Compound,"activity change, negative = inhibition"
1,COc1cc(CCO)ccc1O[C@@H]1O[C@H](CO)[C@@H](O)[C@H](O)[C@H]1O,-19.2% (inactive)
2,CC(=O)NC(C(=O)O[C@H]1CCC(C)(C)[C@@H]2CC=C3C(=O)OCC3(O)[C@@]12C)C(C)C (some centres not stated),11.1% (inactive)
3,Fc1ccccc1CNCc1ccc(-c2ccnc3[nH]ccc23)cc1,2.99% (inactive)
4,CC(=O)N[C@@H](C(=O)O[C@H]1CCC(C)(C)[C@@H]2CCC3=C(COC3=O)[C@@]12C)C(C)C,0.324% (inactive)
5,Cn1cc(C2=C(c3coc4ccccc34)C(=O)NC2=O)c2cc(Br)ccc21,29.9% (inactive)
6,CC(C)(O)C1CC(=O)C2(C)C(CCC3(C)C(c4ccoc4)OC(=O)C4OC432)C12CCC(=O)OC2 (configuration not stated),-2.39% [at 28 µM] (inactive)
7,CC1(C)CC[C@]2(C(=O)O)CC[C@]3(C)C(=CCC4[C@@]5(C)C(=O)C[C@H](O)[C@@](C)(CO)C5CC[C@]43C)[C@@H]2C1 (some centres not stated),10.8% [at 28 µM] (inactive)
8,CC1=CC(=O)[C@@]2(C(C)C)C[C@@H]12,23% (inactive)
9,CC1OC(OC2C(CO)OC(OCC3OC(OC(=O)C45CCC(C)(C)CC4C4=CCC6C7(C)CCC(OC8OC(CO)C(O)C(OC9OC(CO)C(O)C(O)C9O)C8O)C(C)(C)C7CCC6(C)C4(C)CC5)C(O)C(O)C3O)C(O)C2O)C(O)C(O)C1OC1OC(CO)C(O)C(O)C1O (configuration not stated),7.19% [at 11.2 µM] (inactive)
10,CC(C)c1ccc(CO)cc1O[C@@H]1O[C@H](CO)[C@@H](O)[C@H](O)[C@H]1O,0.235% (inactive)
11,C=C1CC2(C(=O)O)CC1CCC2C1(C)CCCC2(C)C(=O)OC(O)C21 (configuration not stated),3.72% (inactive)
12,C=C(C)[C@@H]1CC[C@]2(C(=O)O)CC[C@]3(C)C(CCC4[C@@]5(C)C[C@@H](O)[C@H](O)C(C)(C)C5CC[C@]43C)C12 (some centres not stated),1.21% [at 28 µM] (inactive)
